# Test results as given in the supplement of paper PMC9694430.
# Experiments:
# Experiment in all cases: thermal shift delta Tm vs DMSO control; higher = stronger stabilization (binding)
# Details in all cases: 12.5 µM; protein concentration 2 µM
# LOC_OS01G01410-cb001 = test system: LOC_OS01G01410-cb001
# How it was run: (§1)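 Rice kinase domain constructs were expressed in E. coli, purified, and tested by differential scanning fluorimetry with compound added in DMSO. Each well of a 96-well plate held 19.5 μl of 2 μM kinase in 100 mM potassium phosphate pH 7.5, 150 mM NaCl, 10% glycerol and 5 × SYPRO Orange, and fluorescence was read from 25°C to 95°C at 0.05°C/s. The melting temperature shift is the mean of triplicates, taken against protein with DMSO alone after Boltzmann fitting.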
# LOC_OS01G02750-cb003 = test system: LOC_OS01G02750-cb003
# How it was run: as §1
# LOC_OS01G10900-cb004 = test system: LOC_OS01G10900-cb004
# How it was run: as §1
# LOC_OS01G13800-cb001 = test system: LOC_OS01G13800-cb001
# How it was run: as §1
# LOC_OS01G14860-cb001 = test system: LOC_OS01G14860-cb001
# How it was run: as §1
# LOC_OS01G21960-cb002 = test system: LOC_OS01G21960-cb002
# How it was run: as §1
# LOC_OS01G39600-cb002 = test system: LOC_OS01G39600-cb002
# How it was run: as §1
# LOC_OS01G48390-cb002 = test system: LOC_OS01G48390-cb002
# How it was run: as §1
# LOC_OS01G51400-cb002 = test system: LOC_OS01G51400-cb002
# How it was run: as §1
# LOC_OS01G52050-cb004 = test system: T1, LOC_OS01G52050-cb004
# T1 sequence (whole entry): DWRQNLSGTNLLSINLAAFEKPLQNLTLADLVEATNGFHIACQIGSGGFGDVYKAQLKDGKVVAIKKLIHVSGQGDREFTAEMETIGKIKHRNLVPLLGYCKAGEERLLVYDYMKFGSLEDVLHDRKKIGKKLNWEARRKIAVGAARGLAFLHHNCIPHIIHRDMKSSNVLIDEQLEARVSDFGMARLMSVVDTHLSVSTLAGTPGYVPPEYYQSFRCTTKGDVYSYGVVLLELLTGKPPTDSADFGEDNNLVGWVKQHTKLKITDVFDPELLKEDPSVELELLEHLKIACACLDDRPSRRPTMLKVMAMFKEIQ
# How it was run: as §1
# LOC_OS01G57100-cb003 = test system: LOC_OS01G57100-cb003
# How it was run: as §1
# LOC_OS01G60330-cb001 = test system: LOC_OS01G60330-cb001
# How it was run: as §1
# LOC_OS01G60700-cb002 = test system: LOC_OS01G60700-cb002
# How it was run: as §1
# LOC_OS01G63280-cb003 = test system: LOC_OS01G63280-cb003
# How it was run: as §1
# LOC_OS01G67340-cb003 = test system: LOC_OS01G67340-cb003
# How it was run: as §1
# LOC_OS01G70970-cb002 = test system: LOC_OS01G70970-cb002
# How it was run: as §1
# LOC_OS02G07810-cb001 = test system: LOC_OS02G07810-cb001
# How it was run: as §1
# LOC_OS02G08530-cb003 = test system: LOC_OS02G08530-cb003
# How it was run: as §1
# LOC_OS02G14120-cb001 = test system: LOC_OS02G14120-cb001
# How it was run: as §1
# LOC_OS02G17970-cb001 = test system: LOC_OS02G17970-cb001
# How it was run: as §1
smiles,measurement,setting,value
Cc1cnc(NC(=O)Nc2cc(Br)c(C)cc2OC[C@@H]2CNCCO2)cn1,thermal shift delta Tm,LOC_OS01G01410-cb001,0.41 °C
same,thermal shift delta Tm,LOC_OS01G02750-cb003,0.39 °C
same,thermal shift delta Tm,LOC_OS01G10900-cb004,0.37 °C
same,thermal shift delta Tm,LOC_OS01G13800-cb001,-0.12 °C
same,thermal shift delta Tm,LOC_OS01G14860-cb001,0.81 °C
same,thermal shift delta Tm,LOC_OS01G21960-cb002,0.58 °C
same,thermal shift delta Tm,LOC_OS01G39600-cb002,0.24 °C
same,thermal shift delta Tm,LOC_OS01G48390-cb002,1.82 °C
same,thermal shift delta Tm,LOC_OS01G51400-cb002,0.02 °C
same,thermal shift delta Tm,LOC_OS01G52050-cb004,2.33 °C
same,thermal shift delta Tm,LOC_OS01G57100-cb003,0.95 °C
same,thermal shift delta Tm,LOC_OS01G60330-cb001,0.18 °C
same,thermal shift delta Tm,LOC_OS01G60700-cb002,0.72 °C
same,thermal shift delta Tm,LOC_OS01G63280-cb003,0.14 °C
same,thermal shift delta Tm,LOC_OS01G67340-cb003,0.03 °C
same,thermal shift delta Tm,LOC_OS01G70970-cb002,0.38 °C
same,thermal shift delta Tm,LOC_OS02G07810-cb001,0.19 °C
same,thermal shift delta Tm,LOC_OS02G08530-cb003,2.28 °C
same,thermal shift delta Tm,LOC_OS02G14120-cb001,0.85 °C
same,thermal shift delta Tm,LOC_OS02G17970-cb001,0.19 °C
COc1cc(CCc2cc(NC(=O)c3ccc(N4CC(C)NC(C)C4)cc3)n[nH]2)cc(OC)c1 (stereo not given),thermal shift delta Tm,LOC_OS01G01410-cb001,1.93 °C
same,thermal shift delta Tm,LOC_OS01G02750-cb003,0.89 °C
same,thermal shift delta Tm,LOC_OS01G10900-cb004,7.96 °C
same,thermal shift delta Tm,LOC_OS01G13800-cb001,-0.99 °C
same,thermal shift delta Tm,LOC_OS01G14860-cb001,0.38 °C
same,thermal shift delta Tm,LOC_OS01G21960-cb002,0.1 °C
same,thermal shift delta Tm,LOC_OS01G39600-cb002,0.43 °C
same,thermal shift delta Tm,LOC_OS01G48390-cb002,6.33 °C
same,thermal shift delta Tm,LOC_OS01G51400-cb002,0.35 °C
same,thermal shift delta Tm,LOC_OS01G52050-cb004,0 °C
same,thermal shift delta Tm,LOC_OS01G57100-cb003,0.84 °C
same,thermal shift delta Tm,LOC_OS01G60330-cb001,0.69 °C
same,thermal shift delta Tm,LOC_OS01G60700-cb002,0.93 °C
same,thermal shift delta Tm,LOC_OS01G63280-cb003,0.35 °C
same,thermal shift delta Tm,LOC_OS01G67340-cb003,0.25 °C
same,thermal shift delta Tm,LOC_OS01G70970-cb002,0.66 °C
same,thermal shift delta Tm,LOC_OS02G07810-cb001,0.89 °C
same,thermal shift delta Tm,LOC_OS02G08530-cb003,1.49 °C
same,thermal shift delta Tm,LOC_OS02G14120-cb001,2.12 °C
same,thermal shift delta Tm,LOC_OS02G17970-cb001,-0.05 °C
CSc1cccc(Nc2ncc3cc(-c4c(Cl)cccc4Cl)c(=O)n(C)c3n2)c1,thermal shift delta Tm,LOC_OS01G01410-cb001,0.57 °C
same,thermal shift delta Tm,LOC_OS01G02750-cb003,0.56 °C
same,thermal shift delta Tm,LOC_OS01G10900-cb004,1.7 °C
same,thermal shift delta Tm,LOC_OS01G13800-cb001,0.31 °C
same,thermal shift delta Tm,LOC_OS01G14860-cb001,0.06 °C
same,thermal shift delta Tm,LOC_OS01G21960-cb002,0.55 °C
same,thermal shift delta Tm,LOC_OS01G39600-cb002,-0.21 °C
same,thermal shift delta Tm,LOC_OS01G48390-cb002,0.12 °C
same,thermal shift delta Tm,LOC_OS01G51400-cb002,0.18 °C
same,thermal shift delta Tm,LOC_OS01G52050-cb004,0.18 °C
same,thermal shift delta Tm,LOC_OS01G57100-cb003,1.54 °C
same,thermal shift delta Tm,LOC_OS01G60330-cb001,0.88 °C
same,thermal shift delta Tm,LOC_OS01G60700-cb002,0.94 °C
same,thermal shift delta Tm,LOC_OS01G63280-cb003,0.6 °C
same,thermal shift delta Tm,LOC_OS01G67340-cb003,0.72 °C
same,thermal shift delta Tm,LOC_OS01G70970-cb002,0.3 °C
same,thermal shift delta Tm,LOC_OS02G07810-cb001,0.11 °C
same,thermal shift delta Tm,LOC_OS02G08530-cb003,0.12 °C
same,thermal shift delta Tm,LOC_OS02G14120-cb001,0.99 °C
same,thermal shift delta Tm,LOC_OS02G17970-cb001,-0.06 °C
Oc1c2ccccc2c2c3c(cccc13)N=N2,thermal shift delta Tm,LOC_OS01G01410-cb001,3.59 °C
same,thermal shift delta Tm,LOC_OS01G02750-cb003,5.55 °C
same,thermal shift delta Tm,LOC_OS01G10900-cb004,3.61 °C
same,thermal shift delta Tm,LOC_OS01G13800-cb001,0.39 °C
same,thermal shift delta Tm,LOC_OS01G14860-cb001,2.06 °C
same,thermal shift delta Tm,LOC_OS01G21960-cb002,2.7 °C
same,thermal shift delta Tm,LOC_OS01G39600-cb002,1.16 °C
same,thermal shift delta Tm,LOC_OS01G48390-cb002,5.42 °C
same,thermal shift delta Tm,LOC_OS01G51400-cb002,0.42 °C
same,thermal shift delta Tm,LOC_OS01G52050-cb004,7.57 °C
same,thermal shift delta Tm,LOC_OS01G57100-cb003,1.83 °C
same,thermal shift delta Tm,LOC_OS01G60330-cb001,9.76 °C
same,thermal shift delta Tm,LOC_OS01G60700-cb002,1.18 °C
same,thermal shift delta Tm,LOC_OS01G63280-cb003,2.18 °C
same,thermal shift delta Tm,LOC_OS01G67340-cb003,6.47 °C
same,thermal shift delta Tm,LOC_OS01G70970-cb002,6.02 °C
same,thermal shift delta Tm,LOC_OS02G07810-cb001,1.65 °C
same,thermal shift delta Tm,LOC_OS02G08530-cb003,3.38 °C
same,thermal shift delta Tm,LOC_OS02G14120-cb001,5.57 °C
same,thermal shift delta Tm,LOC_OS02G17970-cb001,0.82 °C
C=CC(=O)Nc1cccc(C)c1Nc1ncc2cc(-c3c(Cl)c(OC)cc(OC)c3Cl)ccc2n1,thermal shift delta Tm,LOC_OS01G01410-cb001,0.73 °C
same,thermal shift delta Tm,LOC_OS01G02750-cb003,1.61 °C
same,thermal shift delta Tm,LOC_OS01G10900-cb004,1.22 °C
same,thermal shift delta Tm,LOC_OS01G13800-cb001,0.52 °C
same,thermal shift delta Tm,LOC_OS01G14860-cb001,0.39 °C
same,thermal shift delta Tm,LOC_OS01G21960-cb002,0.77 °C
same,thermal shift delta Tm,LOC_OS01G39600-cb002,0.15 °C
same,thermal shift delta Tm,LOC_OS01G48390-cb002,0.36 °C
same,thermal shift delta Tm,LOC_OS01G51400-cb002,0.29 °C
same,thermal shift delta Tm,LOC_OS01G52050-cb004,0.2 °C
same,thermal shift delta Tm,LOC_OS01G57100-cb003,1.11 °C
same,thermal shift delta Tm,LOC_OS01G60330-cb001,1.2 °C
same,thermal shift delta Tm,LOC_OS01G60700-cb002,0.26 °C
same,thermal shift delta Tm,LOC_OS01G63280-cb003,-0.06 °C
same,thermal shift delta Tm,LOC_OS01G67340-cb003,0.6 °C
same,thermal shift delta Tm,LOC_OS01G70970-cb002,0.35 °C
same,thermal shift delta Tm,LOC_OS02G07810-cb001,0.78 °C
same,thermal shift delta Tm,LOC_OS02G08530-cb003,0.7 °C
same,thermal shift delta Tm,LOC_OS02G14120-cb001,1.59 °C
same,thermal shift delta Tm,LOC_OS02G17970-cb001,0.63 °C
